For eight compounds, growth results are on record in PubChem BioAssay (NCI).

Among the test systems are HCT-15 colon; HT29 colon; SNB-75 CNS; SNB-19 CNS; U251 CNS; PC-3 prostate; SK-MEL-5 melanoma; UACC-62 melanoma; LOX IMVI melanoma; SK-MEL-28 melanoma; SK-MEL-2 melanoma; EKVX NSCLC; SN12C renal; UO-31 renal; TK-10 renal; ACHN renal; CAKI-1 renal; A498 renal; CCRF-CEM leukemia; MOLT-4 leukemia.
What all share (assay): NCI-60 one-dose screen, 48 h (100 = growth as untreated, 0 = no growth, -100 = all killed)
What all share (settings): 10 µM unless noted

About 83,000 compounds went through this panel and 20% of them were active in at least one assay; those are over-represented in the sample as a whole.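 Treatment: one concentration, 48 hours, 96-well format. Scoring: percent growth, with anything below 10 considered active.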 Unmarked numbers belong to inactive results. Active and inactive are the calls of the source.

Consider `CCOC(=O)Nc1ccc2c(ccn2C(=O)c2cccc(F)c2)c1`, for which the growth in the assay on HCT-15 colon is 29%; with HT29 colon it was 1.15% (active); with SNB-75 CNS, 13.2%; with SNB-19 CNS, 27.8%; in the assay on U251 CNS, 25.7%; in the assay with PC-3 prostate, 42%. In addition, the growth is 27.7% in the assay on SK-MEL-5 melanoma; 32.3% in the assay on UACC-62 melanoma; 49.4% in the assay with LOX IMVI melanoma; 61.5% with SK-MEL-28 melanoma; 32% with SK-MEL-2 melanoma; 44.1% with EKVX NSCLC. Also, the growth in the assay on SN12C renal is 48.7%; in the assay with UO-31 renal it was 49.9%; in the assay on TK-10 renal, 59.9%; in the assay with ACHN renal, 53.4%; in the assay on CAKI-1 renal, 45.1%; in the assay on A498 renal it was -6.19% (active). The growth with CCRF-CEM leukemia was 16.7%; in the assay on MOLT-4 leukemia, 30.2%.
In the case of `O=C1[C@H]2Cc3c([nH]c4ccccc34)[C@H](c3ccc(Br)cc3)N2C(=O)CN1C1CCN(CC2CCCCC2)CC1`, the growth is 38.8% in the assay with HCT-15 colon; 11% with HT29 colon; 52.6% in the assay on SNB-75 CNS; 83.3% with SNB-19 CNS; 55.9% in the assay on U251 CNS; 60.2% with PC-3 prostate. Also, the growth in the assay on SK-MEL-5 melanoma is 69.6%; in the assay with UACC-62 melanoma, 96.7%; with LOX IMVI melanoma it was -69.2% (active); with SK-MEL-28 melanoma it was 97.6%; with SK-MEL-2 melanoma, 109%; in the assay with EKVX NSCLC, 83.8%. The growth in the assay with SN12C renal is 73.7%; with UO-31 renal, 45.3%; in the assay on TK-10 renal it was 121%; with ACHN renal, 80.4%; with CAKI-1 renal, 52.8%; with A498 renal, 79.3%. For the same compound, the growth in the assay on CCRF-CEM leukemia was 49.1%; in the assay with MOLT-4 leukemia, 38.5%.
Regarding `COC(=O)c1cccc(NC2=CC(=O)C(C)=C(C)C2=O)c1`, the growth with HCT-15 colon is 93.8%; in the assay on HT29 colon it was 110%; with SNB-75 CNS, 93.4%; with SNB-19 CNS it was 96.2%; with U251 CNS it was 94.7%; in the assay on PC-3 prostate it was 79.7%. The growth in the assay on SK-MEL-5 melanoma is 96.3%; in the assay with UACC-62 melanoma it was 96.2%; in the assay with LOX IMVI melanoma, 61%; in the assay on SK-MEL-28 melanoma it was 111%; in the assay with SK-MEL-2 melanoma, 101%; in the assay on EKVX NSCLC, 100%. The growth is 93.3% with SN12C renal; 94.5% in the assay on UO-31 renal; 133% with TK-10 renal; 100% in the assay on ACHN renal; 86.5% in the assay on CAKI-1 renal; 78.7% in the assay on A498 renal. Moreover, the growth in the assay on CCRF-CEM leukemia was 52.8%; in the assay with MOLT-4 leukemia, 40%.
For `Cc1ccc2c(n1)C(=O)C(Cl)=C(Nc1cccc(C(F)(F)F)c1)C2=O`, the growth with HCT-15 colon is -61.1% (active); in the assay on HT29 colon, 105%; in the assay on SNB-75 CNS, 109%; in the assay with SNB-19 CNS, 101%; with U251 CNS, 95.7%; in the assay on PC-3 prostate, 69.6%. Further, the growth is 96.9% in the assay with SK-MEL-5 melanoma; 97.6% with UACC-62 melanoma; -61.8% (active) in the assay with LOX IMVI melanoma; 78.5% in the assay on SK-MEL-28 melanoma; 99.7% in the assay on SK-MEL-2 melanoma; 58.1% with EKVX NSCLC. Also, the growth with SN12C renal was 85.8%; in the assay with UO-31 renal, -67.7% (active); with TK-10 renal, 127%; in the assay with ACHN renal, -96.2% (active); with CAKI-1 renal it was 81.8%; in the assay on A498 renal, 86%. The figures for the growth with CCRF-CEM leukemia and in the assay with MOLT-4 leukemia were 4.32% (active) and 6.52% (active), respectively.
For `O=C1Nc2ccccc2/C1=N\c1nnc(-c2ccccc2)o1`, the growth in the assay on HCT-15 colon was 87.2%; in the assay on HT29 colon it was 99.2%; in the assay with SNB-75 CNS it was 59.9%; in the assay with SNB-19 CNS it was 91.5%; in the assay on U251 CNS, 97.8%; with PC-3 prostate, 79%. Besides, the growth in the assay on SK-MEL-5 melanoma was 94.3%; with UACC-62 melanoma, 79.7%; with LOX IMVI melanoma, 102%; in the assay with SK-MEL-28 melanoma it was 106%; in the assay with SK-MEL-2 melanoma, 96.4%; in the assay on EKVX NSCLC it was 67.9%. Besides, the growth is 104% with SN12C renal; 75.5% in the assay with UO-31 renal; 224% with TK-10 renal; 88.2% in the assay on ACHN renal; 88.2% in the assay with CAKI-1 renal; 90.7% in the assay with A498 renal. Also, the growth in the assay on CCRF-CEM leukemia is 96.2%; in the assay on MOLT-4 leukemia, 96.7%.
With `Cc1cc(NS(=O)(=O)c2ccc(NC(=O)CSc3nc4ccccc4c(=O)n3-c3ccccc3)cc2)no1`, the growth in the assay on HCT-15 colon is 106%; with HT29 colon it was 104%; with SNB-75 CNS, 77.3%; in the assay on SNB-19 CNS, 94.2%; with U251 CNS, 100%; in the assay with PC-3 prostate, 95%. Moreover, the growth is 98.4% with SK-MEL-5 melanoma; 88.6% in the assay on UACC-62 melanoma; 94.1% in the assay with LOX IMVI melanoma; 95.9% with SK-MEL-28 melanoma; 109% in the assay on SK-MEL-2 melanoma; 96.8% with EKVX NSCLC. For the same compound, the growth in the assay with SN12C renal is 101%; in the assay with UO-31 renal it was 85.9%; in the assay on TK-10 renal, 108%; with ACHN renal, 98.1%; in the assay on CAKI-1 renal it was 94.9%; with A498 renal, 99.6%. For the same compound, the growth in the assay with CCRF-CEM leukemia is 96.8%; in the assay on MOLT-4 leukemia, 107%.
With `C/C(CC1(O)C(=O)Nc2ccccc21)=N\O` (stereo not given), the growth is 95.4% in the assay with HCT-15 colon; 104% in the assay on HT29 colon; 92.4% with SNB-75 CNS; 103% in the assay with SNB-19 CNS; 98.8% with U251 CNS; 88.6% in the assay on PC-3 prostate. The growth is 99.9% in the assay on SK-MEL-5 melanoma; 99.7% in the assay on UACC-62 melanoma; 90.4% with LOX IMVI melanoma; 108% in the assay on SK-MEL-28 melanoma; 102% in the assay on SK-MEL-2 melanoma; 87.9% in the assay on EKVX NSCLC. Besides, the growth in the assay on SN12C renal is 98%; in the assay with UO-31 renal, 84.9%; in the assay on TK-10 renal, 104%; in the assay with ACHN renal, 92.5%; in the assay on CAKI-1 renal it was 83.5%; in the assay on A498 renal, 70.6%. The growth with CCRF-CEM leukemia is 99.7%; with MOLT-4 leukemia, 95.4%.
For `CCc1cc(OC(=O)N2CCC(N3CCCCC3)CC2)ccc1Nc1cc(-c2ccc(-n3cccn3)cc2)[nH]n1`, the growth in the assay with HCT-15 colon is -44.6% (active); in the assay with HT29 colon, -19.3% (active); with SNB-75 CNS, 97.3%; in the assay on SNB-19 CNS, 69.2%; in the assay with U251 CNS, 55.8%; in the assay with PC-3 prostate, 74.1%. Also, the growth is 60.2% in the assay with SK-MEL-5 melanoma; 89.5% in the assay with UACC-62 melanoma; -92% (active) with LOX IMVI melanoma; -60.7% (active) with SK-MEL-28 melanoma; 95.9% with SK-MEL-2 melanoma; 97% in the assay with EKVX NSCLC. In addition, the growth in the assay with SN12C renal was 77.7%; with UO-31 renal, 46%; with TK-10 renal, 95.7%; in the assay with ACHN renal, 42.9%; in the assay with CAKI-1 renal, 48.4%; with A498 renal, 71.3%. The growth with CCRF-CEM leukemia was 7.95% (active); in the assay with MOLT-4 leukemia it was 18.9%.
